Screening results as filed in PubChem.
Compounds with a hit are over-represented: about 9.8% of the library has one in this group of screens.
HPGD inh: HPGD (human) dehydrogenase inhibition; AID 894; 150,000 compounds, 4.3% hits; Potency, µM, usual class: inhibitors; purified HPGD, NADH fluorescence kinetic, PGE2 substrate; active = well fitted inhibition curve with a large enough effect, not every such curve was filed as active; inconclusive = small, poorly fitted or top-dose-only effect, or another doubt; inactive = no such curve, though single readings can be large or run the other way
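NADH formation kinetics: reaction with 30 uM PGE2 and 1 mM NAD+ (final), 20 nM enzyme, Tris-HCl pH 8 with Tween 20, after 15 min compound preincubation at room temperature. Fluorescence change, last versus first of five reads.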
HTT ATP protect: protects HTT-Q103 PC12 cells, measured by ATP; PC12 HTT-Q103 induced, cytoprotection, ATP luminescence, 40 h; AID 1471; Potency, µM (series often up to 56.4 µM), usual class: activators; 230,000 compounds, 0.14% hits; also: nearly all actives have a fitted effect of over 45% in size
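Stable PC12 Q103-GFP cells in serum-supplemented, phenol red-free DMEM; induction by tebufenozide at 100 nM final; compound dose series; cell viability quantified luminescently from ATP.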
ALDH1A1 inh: ALDH1A1 (human) enzyme inhibition; P00352; Potency, µM (top dose mostly 75.3 µM), most hits filed as inhibitors; AID 1030; Purified ALDH1A1, NADH fluorescence, propionaldehyde substrate; 220,000 compounds, 7.3% hits; active = well fitted inhibition curve with a large enough effect, not every such curve was filed as active; inconclusive = small, poorly fitted or top-dose-only effect, or another doubt; inactive = no such curve, though single readings can be large or run the other way
Target sequence (P00352 whole entry, looked up): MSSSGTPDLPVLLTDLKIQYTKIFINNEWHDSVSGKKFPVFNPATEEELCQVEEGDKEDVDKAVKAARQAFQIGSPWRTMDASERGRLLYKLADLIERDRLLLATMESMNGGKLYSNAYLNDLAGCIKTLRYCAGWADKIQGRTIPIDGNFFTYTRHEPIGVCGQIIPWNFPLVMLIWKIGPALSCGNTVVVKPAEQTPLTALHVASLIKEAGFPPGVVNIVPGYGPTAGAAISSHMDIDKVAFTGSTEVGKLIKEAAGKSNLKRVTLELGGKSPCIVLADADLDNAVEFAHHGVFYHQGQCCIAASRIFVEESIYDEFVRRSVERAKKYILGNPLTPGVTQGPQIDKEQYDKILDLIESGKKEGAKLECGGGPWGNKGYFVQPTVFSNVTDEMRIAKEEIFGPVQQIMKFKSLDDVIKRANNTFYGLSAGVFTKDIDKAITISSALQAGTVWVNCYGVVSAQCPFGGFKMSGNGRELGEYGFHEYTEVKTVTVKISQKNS
HttQ103 aggreg: mutant huntingtin aggregation inhibition | PC12 HttQ103-GFP aggregates, Acumen cytometry, 40 h | Potency, µM (top dose mostly 46.1 µM), hits mostly inhibitors | 220,000 compounds, 1.1% hits | AID 1688; also: nearly all actives have a fitted effect of over 60% in size
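Inducible Q103 Huntingtin exon 1–GFP PC12 line, 1500 cells/well in phenol red free DMEM with 5% equine and 5% calf serum. Tebufenozide 100 nM induced expression; compounds titrated; aggregates quantified by cytometry.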
JMJD2E inh: inhibitors of human JMJD2E histone demethylase | Potency, µM (top dose mostly 57.1 µM), hits mostly inhibitors | B2RXH2 | JMJD2E catalytic domain, FDH-coupled NADH fluorescence (FDH is formaldehyde dehydrogenase) | 230,000 compounds, 1.6% hits; active = well fitted inhibition curve with a large enough effect, not every such curve was filed as active; inconclusive = small, poorly fitted or top-dose-only effect, or another doubt; inactive = no such curve, though single readings can be large or run the other way; also: nearly all actives have a fitted effect of over 50% in size
CBFb RUNX1 block: inhibitors of human CBF-beta and RUNX1 interaction. Potency, µM (doses to about 59.8 µM), most hits filed as inhibitors. AlphaScreen CBFb-His/RUNX1-biotin binding, biochemical. AID 1477. 230,000 tested, under 10 active
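His-tagged CBF-beta and biotinylated RUNX1 (30 nM each) were premixed 20 min at room temperature, exposed to compound for 15 min, then given nickel-chelate and streptavidin AlphaScreen beads (50 ng each). After 90 min, AlphaScreen signal was read.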
Of the large screens only hits and unclear results are named; the others gave an inactive call; ! = not confirmed by another sample. Unless noted, calls follow the shape of the dose curve; as a rule, active = well fitted curve in the direction sought with a large enough effect; inconclusive = small, poorly fitted or top-dose-only effect, or another doubt; inactive = no such curve, though single readings can be large; an effect the other way counts as inactive or inconclusive.

Cc1cc(-c2nc3ncccc3o2)ccc1NC(=S)NC(=O)c1ccco1	ALDH1A1 inh inconclusive, JMJD2E inh inconclusive (no result: HPGD inh)
Cc1ccc(-c2nn(C)c(=O)c3ccccc23)cc1CNC(=O)CN1CCOCC1	HPGD inh 20µM, ALDH1A1 inh inconclusive
COc1ccc(CNC(=S)NCc2ccc(OC(C)C)cc2)cc1	ALDH1A1 inh 14µM
Cc1nn(-c2ccccc2)c(C)c1NC(=O)c1cccs1	none
O=C(O)c1ccc(C(=O)O)c(C(=O)O)c1.[NH-][C@@H]1CCCC[C@@H]1[NH-].[Pt]	none (no result: HttQ103 aggreg, JMJD2E inh, CBFb RUNX1 block)
O=C(Nc1nccs1)c1csc2c1CCCC2	HPGD inh 25µM, ALDH1A1 inh inconclusive
O=C(N/N=C/C=C/c1ccccc1[N+](=O)[O-])c1cc(-c2cccnc2)nc2ccccc12	ALDH1A1 inh 14µM
S=c1[nH]nc(-c2ccc(Cl)cc2)n1/N=C/c1ccco1	none (no result: HPGD inh, ALDH1A1 inh)
O=C(CSc1nnc(Cc2cccs2)n1Cc1ccco1)Nc1ccc(Br)cc1	HPGD inh inconclusive, ALDH1A1 inh 20µM, CBFb RUNX1 block inconclusive
COc1ccc(OCC(=O)NNC(=O)c2cccs2)cc1	none
CCCOc1c(Br)cc(C(N)=O)cc1OCC	none (no result: HPGD inh)
C=C1C(=O)O[C@@H]2[C@H]3O[C@]3(C)CCC=C(C)CC[C@@H]12	ALDH1A1 inh 20µM (no result: HttQ103 aggreg)
O=[N+]([O-])c1ccc2ccn(C3OCC(O)C(O)C3O)c2c1 (configuration not stated)	none (no result: HPGD inh)
Oc1ccc(O)cc1	HPGD inh 7.9µM, HTT ATP protect 32µM!, JMJD2E inh inconclusive
COc1ccc(NS(=O)(=O)c2ccc(OC)c3ccccc23)cn1	ALDH1A1 inh 7.1µM, HttQ103 aggreg 18µM
COc1ccc(CNC(=O)CN2CCN(S(=O)(=O)c3cccs3)CC2)cc1OC	ALDH1A1 inh 11.2µM (no result: HPGD inh, HTT ATP protect)
COc1ccc(CCN2CCCn3c2nc2c3c(=O)n(Cc3ccccc3F)c(=O)n2C)cc1OC	HPGD inh inconclusive, ALDH1A1 inh 3.5µM
Cc1ccc(C(=O)NCC(=O)NCC(=O)OCC(=O)c2ccc(Br)cc2)cc1	none
Cc1cc(OCC(=O)N2CCCC2)ccc1Cl	none
C(/C=C/c1ccco1)=N/N1CCN(c2ccccc2)CC1	ALDH1A1 inh inconclusive
Cc1csc2ncnc(NC3CCN(Cc4ccccc4)CC3)c12	none (no result: HPGD inh)
CNCCCCc1cnc(C)c2[nH]c3ccccc3c12	HPGD inh inconclusive, HTT ATP protect 3.5µM, ALDH1A1 inh inconclusive, JMJD2E inh inconclusive (no result: HttQ103 aggreg)
O=S1(=O)N=C(N/N=C/c2ccc(Br)o2)c2ccccc21	none (no result: HPGD inh)
O=C(CN(Cc1ccccc1)S(=O)(=O)c1ccccc1)N/N=C/c1ccc2c(c1)OCO2	HPGD inh 11µM, ALDH1A1 inh inconclusive
COC1=C/C(=C/c2c(N)n3c(nc2=O)sc2cc(S(C)(=O)=O)ccc23)C=CC1=O	none (no result: HPGD inh, ALDH1A1 inh)
O=C1CC(N2CCC(O)CC2)C(=O)N1c1ccc(Br)cc1 (configuration not stated)	ALDH1A1 inh 22.4µM
COc1cc(/C=C/C(=O)c2cccs2)cc(OC)c1OC	HPGD inh 28µM, HTT ATP protect inconclusive, ALDH1A1 inh 10µM, JMJD2E inh inconclusive (no result: HttQ103 aggreg)
COCCCn1c(SCc2nnc(-c3ccccc3)o2)nc2sc3c(c2c1=O)CCC3	HPGD inh 14.1µM, ALDH1A1 inh inconclusive, JMJD2E inh inconclusive
Cc1cc(C)nc(S/C=C/C(=O)c2ccc(F)cc2)n1	none (no result: HPGD inh, ALDH1A1 inh)
O=C(O)CC(CC(=O)O)(C(=O)O)c1ccccc1	none (no result: HPGD inh, ALDH1A1 inh)
OB(O)c1cc2ccccc2o1	JMJD2E inh inconclusive (no result: HttQ103 aggreg)
